Assay outcomes as filed in PubChem.
D3 antag: antagonists of human D3 dopamine receptor; P35462; D3R cells, DiscoveRx beta-arrestin luminescence, antagonist mode; stronger effect = lower value; max response, negative = inhibition, %; hit rate 2.5% among 360,000; AID 652054; in the data active means max response below about -50%; inconclusive means no clear call, values can overlap the other calls; further: on the % scale 0 is the no-effect control and ±100 the full control effect
Target sequence (P35462 whole entry, looked up): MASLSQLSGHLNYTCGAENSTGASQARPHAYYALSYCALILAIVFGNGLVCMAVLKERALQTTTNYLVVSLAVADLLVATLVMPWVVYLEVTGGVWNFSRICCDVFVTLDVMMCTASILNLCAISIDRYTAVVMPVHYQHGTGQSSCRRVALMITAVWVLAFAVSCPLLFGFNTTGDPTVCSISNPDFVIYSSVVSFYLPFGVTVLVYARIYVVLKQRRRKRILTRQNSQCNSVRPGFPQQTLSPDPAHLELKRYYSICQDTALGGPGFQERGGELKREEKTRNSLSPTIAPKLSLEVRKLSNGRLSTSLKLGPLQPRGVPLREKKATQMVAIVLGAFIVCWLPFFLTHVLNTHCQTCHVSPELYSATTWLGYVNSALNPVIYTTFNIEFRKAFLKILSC
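Cells plated overnight at 1500 cells/well, then exposed to library compounds with dopamine controls for 90 minutes at 37 degrees C. DiscoveRx reagent added for 30–60 minutes at room temperature; luminescence read, quantitative HTS format.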
Chronic BCR inh: inhibitors of chronic active B-cell receptor signaling. ABC-DLBCL IkBa-CBG/CBR reporter, luminescence ratio, 4 h. Potency, µM (doses to about 46.1 µM), inactives show top-dose activity change, negative = inhibition, actives largely listed as inhibitors. hit rate 0.05% among 340,000; active means well fitted inhibition curve with a large enough effect in the signal ratio, with a control signal flat, not every such curve was filed as active; inconclusive means small, poorly fitted or top-dose-only effect, or effect the other way, or a change in a side signal; the % refers to the signal ratio;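 further: potency means the concentration at half of the fitted maximal effect; plate controls were basal doxycycline-induced cells for no effect and cells given 10 µM MG132 for full effect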
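TMD8 human ABC-DLBCL cells with doxycycline-inducible IκBα–green luciferase fusion and unfused red luciferase, in 0.5% FBS medium; compounds up to 46 uM, 4 h at 37C. Green/red luminescence ratio, filter-overlap corrected, fitted to concentration-response curves.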
D1 potentiator: enhances dopamine response at the human D1 receptor. HEK293 TREx D1 cells, calcium flux, dopamine EC20 potentiation. potentiation, % at 10 µM. hit rate 0.036% among 360,000; in the data active means potentiation above about 30%; further: 0% is about no effect
DRD3 agonist: D3 dopamine receptor (human) agonism. D3R DiscoveRx beta-arrestin cells, luminescence, 90 min. max activation, %. hit rate 0.58% among 410,000. AID 652048; in the data active means max activation above about 30%; further: 0% is about no effect
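Agonist mode: compounds and dopamine controls were applied to plated cells for 90 min at 37 degrees C after an overnight attachment at 1500 cells/well. Luminescent read-out followed 30 - 60 minutes at room temperature with DiscoveRx detection reagent.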
D1 antagonist: human D1 dopamine receptor antagonism | P21728 | HEK293 TREx D1 cells, calcium flux, dopamine EC80; stronger effect = lower value | activity change, negative = inhibition, % at 10 µM | hit rate 3.2% among 360,000 | AID 504652; in the data active means activity change below about -30%; further: on the % scale 0 is the no-effect control and ±100 the full control effect
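Tetracycline-induced HEK293 Trex D1 cells, force-coupled to calcium, dye-loaded; compounds added and read 180 s, then EC80 dopamine added and calcium flux tracked kinetically another 180 s.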
D1 agonist: human D1 receptor agonism | hit rate 1% among 360,000 | P21728 | AID 504660 | HEK293 T-REx D1 cells, calcium flux, agonist mode | activation, % at 2 µM; in the data active means activation above about 30%; further: 0% is about no effect
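Agonism was scored from calcium flux recorded over 180 s (1 read/s) after pintool compound addition, following a 10-cycle baseline. Cells were inducible force-coupled HEK293 TREx D1, plated overnight at 30 C and loaded with no-wash calcium dye.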
Starred values were filed as active, the others as inactive. Hits are enriched below; roughly 6% of the tested compounds scored in any of these assays.

How did Cc1ccc(NC(=O)CSc2nnc(COc3ccc(Cl)cc3)o2)c(C)c1 do in these assays?
D1 potentiator: -3.4; DRD3 agonist: 3.0; D1 antagonist: -4.5; D1 agonist: 0.6

Results for CC(C)COP(=O)(c1ccc(N(C)C)cc1)C(O)c1cccnc1 (stereo not given) ?
D3 antag: 17.8; Chronic BCR inh: -7.0%; D1 potentiator: -5.2; DRD3 agonist: 5.5; D1 antagonist: -86.5*; D1 agonist: 2.5

Results for O=C(CSc1nccc(=O)[nH]1)Nc1ccc2ccccc2c1 ?
D3 antag: 12.2; Chronic BCR inh: 8.6%; DRD3 agonist: 7.5

How did COc1ccc(CNC(=O)CCCN2C(=O)CSc3c2c(C)nn3-c2ccccc2)cc1 do in these assays?
D1 potentiator: -4.1; DRD3 agonist: 2.0; D1 antagonist: -1.5; D1 agonist: 0.2

What do the screens show for `CCOC(=O)C1CCCN(c2c(N3CCN(C4CCCCC4)CC3)c(=O)c2=O)C1` (stereo not given)?
D3 antag: -3.7; Chronic BCR inh: -25.7%; DRD3 agonist: -5.6; D1 antagonist: -6.0; D1 agonist: 0.5

What do the screens show for `Cc1cccc(NS(=O)(=O)c2cccc(C(=O)N3CCN(c4ccccn4)CC3)c2)c1`?
D3 antag: 6.8; Chronic BCR inh: 1.0%; D1 potentiator: -6.8; DRD3 agonist: 4.1; D1 antagonist: -2.8; D1 agonist: 3.0

What do the screens show for `COc1ccc(-c2cc(NC=O)c3ncc(-c4cccc(C(=O)NCCN(C)C)c4)n3c2)c(OC)c1`?
D3 antag: 4.1; DRD3 agonist: 5.2

Results for Cc1nc2cccnc2n1C1CCN(S(=O)(=O)N(C)C)CC1 ?
D1 potentiator: 0.3; DRD3 agonist: 3.1; D1 antagonist: -37.2*; D1 agonist: 1.6

What do the screens show for `Cc1c(NC(=O)/C(C#N)=C/c2ccc(-c3ccc(Cl)c(Cl)c3)o2)c(=O)n(-c2ccccc2)n1C`?
D3 antag: 22.0; Chronic BCR inh: 3.0%; D1 potentiator: -11.8; DRD3 agonist: 13.7; D1 antagonist: -21.9; D1 agonist: -0.3

How did O=C(Nc1ccc(F)cc1)c1cccc(N2C(=O)C3C4C=CC(C4)C3C2=O)c1 (stereo not given) do in these assays?
D3 antag: 5.5; Chronic BCR inh: 0.8%; D1 potentiator: -5.0; DRD3 agonist: 8.9; D1 antagonist: 2.2; D1 agonist: 9.1

What do the screens show for `CCOc1ccc(-c2c(C(=O)N/N=C/c3ccsc3)nnn2-c2nonc2N)cc1`?
D3 antag: 9.7; Chronic BCR inh: 12.6%; D1 potentiator: 2.5; DRD3 agonist: 5.1; D1 antagonist: 33.2; D1 agonist: 37.5*

What do the screens show for `O=C1C=C(c2ccc(-c3ccccc3)cc2)C[C@@H](c2ccc(Cl)cc2)C1`?
D3 antag: 16.3; Chronic BCR inh: -3.2%; D1 potentiator: -13.1; DRD3 agonist: -1.7; D1 antagonist: -36.3*; D1 agonist: 1.6

Results for COCCN(C(=O)c1cccc(-n2cnnn2)c1)c1c(N)n(CC(C)C)c(=O)[nH]c1=O ?
D3 antag: -9.5; Chronic BCR inh: 3.1%; D1 potentiator: -6.4; DRD3 agonist: 0.4; D1 antagonist: -39.9*; D1 agonist: -0.8

What do the screens show for `COc1ccc(Cn2c(-c3ccc(C)cc3)nc3c(c(=O)c4ccccc4n3C)c2=O)cc1`?
D3 antag: 2.9; Chronic BCR inh: 0.6%; D1 potentiator: 3.1; DRD3 agonist: 15.2; D1 antagonist: -0.2; D1 agonist: 39.0*

How did CC1CCN(C(C(=O)Nc2ccc3c(c2)OCO3)c2ccccc2)CC1 (stereo not given) do in these assays?
D3 antag: 0.4; Chronic BCR inh: 11.8%; D1 potentiator: -9.4; DRD3 agonist: 0.3; D1 antagonist: -41.7*; D1 agonist: 1.5

What do the screens show for `CC(C)CNS(=O)(=O)c1ccc(N2CCCCS2(=O)=O)cc1`?
D1 potentiator: -0.1; DRD3 agonist: -17.1; D1 antagonist: -43.7*; D1 agonist: 6.7

How did O=C(Nc1ccccc1O)c1cc(S(=O)(=O)N2CCCC2)ccc1Cl do in these assays?
D1 potentiator: -1.6; DRD3 agonist: 6.5; D1 antagonist: -20.2; D1 agonist: 5.0

How did O=C(CCCOc1ccccc1)Nc1nccs1 do in these assays?
D3 antag: -57.3*; Chronic BCR inh: 8.4%; D1 potentiator: -0.7; DRD3 agonist: -4.1; D1 antagonist: -8.9; D1 agonist: 4.7

Results for O=C1c2cccc3c(N4CCCCC4)ccc(c23)C(=O)N1c1ccccn1 ?
D3 antag: -18.4; Chronic BCR inh: -0.1%; D1 potentiator: -5.8; DRD3 agonist: 5.8; D1 antagonist: -26.7; D1 agonist: 154.0*

What do the screens show for `COc1cccc(NC(=O)Cc2csc(COc3cccc(C)c3)n2)c1`?
D1 potentiator: 1.4; DRD3 agonist: 6.9; D1 antagonist: 5.0; D1 agonist: 2.5

How did COc1ccc(OCCC(=O)Nc2nccs2)cc1 do in these assays?
D3 antag: 8.0; Chronic BCR inh: 5.1%; D1 potentiator: 3.4; DRD3 agonist: 7.0; D1 antagonist: -2.1; D1 agonist: 5.5

Results for CCOC(=O)CN(C(=O)CSc1nnc(C)n1-c1ccccc1)c1ccccc1 ?
D3 antag: 12.4; Chronic BCR inh: 1.1%; D1 potentiator: -4.0; DRD3 agonist: -1.0; D1 antagonist: -52.1*; D1 agonist: 0.7

What do the screens show for `C[C@H](CCCC(C)(C)O)[C@H]1CC[C@H]2[C@@H]3CC=C4C[C@@H](O)CC[C@]4(C)[C@H]3CC[C@]12C`?
DRD3 agonist: -10.2

Results for O=C(Nc1cccc(CNCCc2c[nH]c3ccccc23)c1)c1ccccc1Cl ?
D3 antag: -96.3*; Chronic BCR inh: inconclusive; D1 potentiator: -6.6; DRD3 agonist: -12.7; D1 antagonist: -41.3*; D1 agonist: 32.4*

How did O=C(c1ccccc1)N1CCCc2ccccc21 do in these assays?
D3 antag: 14.3; Chronic BCR inh: -3.7%; D1 potentiator: -3.8; DRD3 agonist: 2.3; D1 antagonist: -2.4; D1 agonist: 1.0

What do the screens show for `CC1CCC2(CC1)NC(=O)N(CC(=O)Nc1cccc(S(=O)(=O)N3CCCCC3)c1)C2=O` (stereo not given)?
D3 antag: -9.5; Chronic BCR inh: -2.6%; DRD3 agonist: -5.5

What do the screens show for `CC(C)(C)c1ccc(-c2nc(SCCOc3ccc(Cl)cc3)n3[nH]c(=O)cc3n2)cc1`?
D1 potentiator: -2.8; DRD3 agonist: 9.3; D1 antagonist: -11.4; D1 agonist: -0.3

What do the screens show for `O=C(c1ccco1)N1CCN(S(=O)(=O)c2ccc3c(c2)CCN3C(=O)C2CC2)CC1`?
D3 antag: -3.0; Chronic BCR inh: 5.3%; D1 potentiator: -1.6; DRD3 agonist: 2.5; D1 antagonist: -46.6*; D1 agonist: -0.9

How did O=Cc1c[nH]c2ccc(S(=O)(=O)N3CCCCC3)cc12 do in these assays?
D3 antag: 13.9; DRD3 agonist: -4.1

Results for Cc1ccc(-c2ccc(SCC(=O)NC3CCCC3)nn2)cc1 ?
D3 antag: 24.0; Chronic BCR inh: inconclusive; D1 potentiator: -3.0; DRD3 agonist: 7.2; D1 antagonist: -31.3*; D1 agonist: 2.9
